Luciferase inh: blocks Photinus pyralis firefly luciferase activity; AID 411; Potency, µM (titrated, usually from 57.1 µM), without a hit: top-dose activity change, negative = inhibition, most hits filed as inhibitors; 72,000 compounds, 2.2% hits; P08659; purified firefly luciferase, luminescence, 8 min; note: nearly all actives have a fitted effect of over 40% in size
Target sequence (P08659 whole entry, looked up): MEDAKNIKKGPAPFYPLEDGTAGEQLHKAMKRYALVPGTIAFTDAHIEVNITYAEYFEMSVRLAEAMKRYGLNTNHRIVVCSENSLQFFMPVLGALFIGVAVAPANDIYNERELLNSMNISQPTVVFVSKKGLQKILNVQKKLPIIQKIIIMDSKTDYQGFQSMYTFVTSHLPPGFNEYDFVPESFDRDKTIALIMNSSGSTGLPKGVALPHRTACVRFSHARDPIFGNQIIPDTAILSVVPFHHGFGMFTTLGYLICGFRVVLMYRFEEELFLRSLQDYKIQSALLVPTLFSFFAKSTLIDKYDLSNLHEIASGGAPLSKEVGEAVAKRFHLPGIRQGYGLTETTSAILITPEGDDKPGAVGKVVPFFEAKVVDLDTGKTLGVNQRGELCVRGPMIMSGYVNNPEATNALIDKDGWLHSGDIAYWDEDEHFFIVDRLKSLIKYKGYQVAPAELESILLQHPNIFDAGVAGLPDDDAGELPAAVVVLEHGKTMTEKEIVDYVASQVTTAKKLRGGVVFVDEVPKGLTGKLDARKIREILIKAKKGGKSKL
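qHTS concentration-response profiling: light output of P. pyralis luciferase with luciferin and 10 uM ATP, imidazole buffer pH 7.2. Read by luminescence after 8-min room-temperature incubation.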
p53ts 39C kill: kills p53ts cells at the nonpermissive temperature; H1299-p53A138V viability at 39C, ATP luminescence, 24 h; Potency, µM (top dose mostly 46.1 µM), for the others: at the top dose activity change, negative = cell killing, actives largely listed as cytotoxic; AID 902; 130,000 compounds, 1.5% hits; note: nearly all actives have a fitted effect of over 55% in size
p53ts 32C kill: cytotoxicity in p53ts cells at permissive temperature | H1299-p53A138V at 32C, ATP luminescence viability, 24 h | Potency, µM (titrated, usually from 46.1 µM), inactives show top-dose activity change, negative = cytotoxicity, usual class: cytotoxic | 130,000 compounds, 0.93% hits | AID 924;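 note: 0% = DMSO and -100% = full killing by reference compound; nearly all actives have a fitted effect of over 55% in size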
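Viability by ATPlite luminescence after 24 h compound treatment (up to 46 uM) at the permissive 32C. Cells are H1299 carrying p53 A138V. Scale runs from DMSO basal to 100 uM tamoxifen as full kill; AC50 from Hill fits.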
An asterisk follows results filed as active; ? = inconclusive; nt = no result shown; [ ] = dose if it differs, or a comment. Shown are actives, neighbours in structure and some others; about 2.6% of the full set was active somewhere. Calls come from the whole dose curve; as a rule, active = well fitted curve in the direction sought with a large enough effect; inconclusive = small, poorly fitted or top-dose-only effect, or another doubt; inactive = no such curve, though single readings can be large; an effect the other way counts as inactive or inconclusive. Unless noted, % is set by controls: 0 for no effect and ±100 for the full control effect; potency is the fitted concentration of half-maximal effect.

SMILES | Luciferase inh | p53ts 39C kill | p53ts 32C kill
CC(C)c1nn2c(=O)cc(COC(=O)c3cccc(NC(=O)CCc4ccccc4)c3)nc2s1 | nt | -11% | ?
O=C(Nc1ccc(CCC(=O)N2CCCC2)cc1)c1ncn[nH]1 | -3% | -10% | -5%
O=C(Nc1cccc(-c2nc3ccccc3[nH]2)c1)c1c(F)cccc1F | nt | -6% | 3%
COc1cccc(-c2cc(C(=O)N3CCCCCC3)no2)c1 | 7.9µM* | 10µM* | 13µM*
O=C(COC(=O)c1cccs1)c1ccccc1 | 5µM* | 6% | -6%
CCC(Oc1ccc(F)cc1)C(=O)Nc1nc(-c2ccc(F)cc2)ns1 (centres undefined) | nt | -26% | 0%
Cc1ccc(N2CCN(C(=O)c3c(C)oc4ncnc(N5CCOCC5)c34)CC2)c(C)c1 | nt | 4% | 3%
COc1cccc(NC(=O)Nc2ccc3nc(N4CCN(C)CC4)cc(C)c3c2)c1 | nt | -15% | -22%
O=C1c2[nH]nc(-c3ccc(Br)cc3)c2C(c2cccc(O)c2)N1c1ccc(Cl)cc1 (centres undefined) | nt | 16µM* | ?
CCOc1cccc2sc(N3CCN(C(=O)C(C)(C)C)CC3)nc12 | nt | ? | 2%
CCCCCCCCCCCCCCCCCC(=O)O[C@H](CC(=O)O)C[N+](C)(C)C | -3% | ? | ?
CCOC(=O)CCN1CCN(C(=O)c2ccc(-n3c(=O)c(=O)[nH]c4ccccc43)cc2)CC1 | nt | 11% | -5%
O=C(c1cc(-c2ccccc2)nc2ccccc12)N1CCN(c2ccccn2)CC1 | 20µM* | -15% | -13%
Cc1cccc(Nc2nnc(-n3nc(C)cc3C)c3ccccc23)c1 | nt | ? | -16%
CN(Cc1ccco1)c1cc(-c2ccoc2)ncn1 | 3%[2.29 µM] | -5% | 2%
CCOC(=O)c1[nH]c2ccccc2c1NC(=O)c1ccc(OC(C)C)cc1 | nt | -8% | -6%
COC(=O)N/N=C\c1c(C)nn(-c2ccccc2)c1Cl | nt | -17% | nt
Cn1c(SCc2nc3ccccc3s2)nnc1-c1cccs1 | -4% | 3% | 10%
O=S(=O)(c1cccc(F)c1)N1CCC(c2nc3ccccc3s2)CC1 | nt | 14% | -3%
Cc1cccc(/N=C/c2c(O)cc(C)oc2=O)n1 | 3% | -1% | -5%
CC(C)(C)OC(=O)N1CCC(c2c(C(=O)NCCN3CCC(Cc4ccccc4)CC3)cnn2-c2ccc(F)cc2)CC1 | nt | 25µM* | ?
COCc1cc(C)nc2c1C(=O)NC(c1ccc(F)cc1)N2Cc1ccccc1 (centres undefined) | nt | 1% | 4%
COc1ccccc1CC(=O)NC1CC(C)(C)NC(C)(C)C1 | 0% | -4% | 3%
Clc1ccc(-c2nnc(SCc3ccon3)o2)c(Cl)c1 | 7.9µM* | 10µM* | 10µM*
Cc1nn(-c2ccccc2Cl)c(Cl)c1/C=N/Nc1cccc(C(=O)O)c1 | nt | 11µM* | 11µM*
SMILES | Luciferase inh | p53ts 39C kill | p53ts 32C kill
COc1cccc(CSc2nc3n(n2)C(CC(C)C)C(C(=O)Nc2ccccc2C)=C(C)N3)c1 (centres undefined) | nt | -5% | 8%
COc1ccc(-c2ccc(Nc3ccc(C(=O)N4CCOCC4)cc3)nn2)cc1OC | nt | 8% | 8%
CN(C)c1ccc(-c2cc(N(C)Cc3ccco3)ncn2)cc1 | -14%[2.29 µM] | 13µM* | 13µM*
COc1ccccc1-c1cc(C(=O)N2CCCCC2C)no1 (centres undefined) | nt | -5% | 11%
CN(C)c1ccc(CNC(=O)c2ccccc2NC(=O)c2nsc3ccccc23)cc1 | nt | ? | -5%
COc1cccc(-c2cc(C(=O)N3CCN(c4ccc(F)cc4)CC3)no2)c1 | nt | 8% | -3%
Nc1nnc(-c2ccccc2)c(-c2ccccc2)n1 | 3% | -3% | -12%
CCOc1ccc(CCNC(=O)CCCc2cc(-c3ccc(OCC)cc3)on2)cc1 | nt | -5% | -3%
COc1ccc(-c2cc(CCCC(=O)NCCc3ccc(OC)cc3OC)no2)cc1 | -10% | -3% | 2%
Cc1cccc(NC(=O)C2CCC(CNS(=O)(=O)c3csc(C(N)=O)c3)CC2)c1C (centres undefined) | nt | 21% | -10%
CSc1cccc(NC(=O)Nc2ccccc2)c1 | 10µM* | -24% | ?
COc1ccc(C(=O)NCc2nc(-c3cccc(C)c3)no2)cc1OC | nt | -3% | 21%
COc1cc(C(=O)Nc2ccc3oc(-c4ccccc4)nc3c2)cc(OC)c1OC | nt | 13µM* | ?
O=C(Nc1ccc2oc(-c3cccc(Cl)c3Cl)nc2c1)c1cccc(Br)c1 | nt | 10µM* | ?
CCc1ccc(-c2nc(-c3ccncc3)no2)cc1 | 5µM* | -23% | ?
CCOC(=O)c1ccc2nc(NC(=O)c3cccs3)sc2c1 | 7.9µM* | ? | ?
COC(=O)c1ccc(Nc2ncnc3c2cnn3-c2ccccc2)cc1 | nt | -7% | 2%
COc1ccccc1-c1cc(C(F)(F)F)nc(S(=O)(=O)CCCC(=O)N2CCCCC2C)n1 (centres undefined) | 0% | ? | ?
CC(C)c1nn2c(=O)cc(COC(=O)CNC(=O)c3ccccc3)nc2s1 | nt | -5% | 2%
COc1cccc(-c2nc(SCc3ccc(C)cc3)n3[nH]c(=O)cc3n2)c1 | nt | 13µM* | -1%
O=C(NCc1ccccc1Br)c1ccc(-n2cnc3cccnc32)cc1 | nt | -7% | -14%
O=c1oc2ccccc2c(O)c1/C=N/c1nc(-c2ccc(O)c(O)c2)cs1 | -1%[11.4 µM] | 7%[9.22 µM] | 3%[9.22 µM]
CCOc1ccccc1NC(=O)Cn1ncc2c(=O)oc3ccc(C)cc3c21 | nt | -28% | 4%
NC(N)=N[C@H](CCC(=O)O)C(=O)O | 1% | 6% | 13%
COCCNC(=O)c1noc2c1CCc1cc(OC)ccc1-2 | 13µM* | ? | -26%
SMILES | Luciferase inh | p53ts 39C kill | p53ts 32C kill
O=C(Nc1cccc(Cl)c1)c1cnc[nH]1 | nt | 24% | -8%
COc1ccccc1C(=O)Oc1c(Sc2ccccc2)c(C)nn1-c1ccccc1 | nt | -22% | 16µM*
COc1cccc(OC)c1C(=O)Nc1ccc2c(c1)OCCO2 | -5% | -5% | -6%
COc1cccc(CN2C(=O)c3ccccc3Sc3ccc(C(=O)NCCc4ccc(Cl)cc4)cc32)c1 | nt | -5% | 15%
Cc1cc(C)nc(Nc2ccc(N3CCOCC3)cc2)n1 | -29% | ? | 13µM*
COCCN1Cc2cccc(C(=O)Nc3ccc(C)c(C)c3)c2C1=O | 25µM* | -9% | -10%
Cc1c(C(=O)NCc2ccc(F)cc2)sc2nc(-c3ccc(F)cc3)cn12 | nt | -3% | -5%
Cc1ccc(N2CC(c3nc4ccccc4n3CCC3CCCCC3)CC2=O)cc1 (centres undefined) | nt | -3% | 8%
CC(C)=CC(=O)Nc1ccc2c(c1)OCO2 | 25µM* | ? | 10µM*
O=C(CSc1nc2ccccc2[nH]1)NCc1ccc2c(c1)OCO2 | nt | -6% | nt
O=C(Nc1ccc2c(c1)OCCO2)c1ccc(Cl)c(S(=O)(=O)N2CCOCC2)c1 | -9% | -11% | -6%
CCn1c(C(=O)NCCc2ccc(OC)c(OC)c2)cc2sc(Cl)cc21 | nt | -23% | 1%
c1ccc(-c2noc(-c3cccnc3)n2)cc1 | 13µM* | -24% | ?
Cc1ccc(-n2ncc3c(N4CCCCCC4)ncnc32)cc1 | nt | 2.5µM* | 3.2µM*
Cc1cc(/C=c2/sc3nc4ccccc4n3c2=O)c(C)n1-c1ccccn1 | 0.5µM* | nt | nt
COc1ccc2cc(-c3nc(Cl)c4c5c(sc4n3)CCCC5)c(=O)oc2c1 | nt | 16% | 3%
CN1c2ccccc2-c2nc3ccccc3n2C1c1ccncc1 (centres undefined) | -3% | -21% | -14%
